Measurements: the supplement of paper PMC6555819

Experiments:
Experiment in all cases: PBM binding z-score (relative to random genomic background probes); higher = stronger binding; sequences stand for … in GC…GCGATTGACAGCGTAGAATGAAGG
[1] = test system: FXR:RXRa (NR concentration 270 nM, RXRa partner concentration 90 nM)
Outline: (§1)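 Custom Agilent 4×180K protein-binding microarrays carried double-stranded probes. Their 34-nt variable regions held direct-repeat seeds, single-nucleotide variants, half-site ablations and random human genomic background sequences. Arrays were incubated 1 h with ligand-free nuclear receptor dimers in PBS pH 7.4, 2% milk, 0.02% Triton X-100, 1 mM DTT, 0.2 mg/mL BSA and 0.4 mg/ml salmon testes DNA. Antibodies against each partner (one per run) detected binding, and scanned fluorescence was regression-normalized. Binding z-scores use random background probes as reference.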

[2] = test system: LXRa:RXRa (NR concentration 270 nM, RXRa partner concentration 90 nM)
Outline: as §1

[3] = test system: LXRa homodimer (NR concentration 270 nM)
Outline: as §1

[4] = test system: LXRb:RXRa (NR concentration 270 nM, RXRa partner concentration 90 nM)
Outline: as §1

[5] = test system: LXRb homodimer (NR concentration 270 nM)
Outline: as §1

[6] = test system: PPARa:RXRa (NR concentration 270 nM, RXRa partner concentration 90 nM)
Outline: as §1

[7] = test system: PPARg:RXRa (NR concentration 180 nM, RXRa partner concentration 90 nM)
Outline: as §1

[8] = test system: PPARg:RXRa 270nM:90nM, anti-RXR (NR concentration 270 nM, RXRa partner concentration 90 nM)
Outline: as §1

[9] = test system: PPARg:RXRa 30nM:10nM, anti-RXR (NR concentration 30 nM, RXRa partner concentration 10 nM)
Outline: as §1

[10] = test system: PPARg:RXRa 90nM:30nM, anti-RXR (NR concentration 90 nM, RXRa partner concentration 30 nM)
Outline: as §1

[11] = test system: PPARg:RXRa DBDmut IVT, anti-RXR (DBD mutation: RXRa K156A/R161A, NR concentration 270 nM, RXRa partner concentration 90 nM)
Outline: as §1

[12] = test system: PPARg:RXRa IVT, anti-PPARg (NR concentration 270 nM, RXRa partner concentration 90 nM)
Outline: as §1

[13] = test system: PPARg DBDmut:RXRa IVT, anti-PPARg (DBD mutation: PPARg1 K132A/R137A, NR concentration 270 nM, RXRa partner concentration 90 nM)
Outline: as §1

[14] = test system: PPARg DBDmut IVT, anti-PPARg (DBD mutation: PPARg1 K132A/R137A, NR concentration 270 nM)
Outline: as §1

[15] = test system: PPARg homodimer (NR concentration 180 nM)
Outline: as §1

[16] = test system: PXR:RXRa (NR concentration 270 nM, RXRa partner concentration 90 nM)
Outline: as §1

[17] = test system: PXR homodimer (NR concentration 270 nM)
Outline: as §1

[18] = test system: RARa:RXR (NR concentration 270 nM, RXRa partner concentration 90 nM)
Outline: as §1

[19] = test system: RARa homodimer (NR concentration 270 nM)
Outline: as §1

[20] = test system: RARb:RXRa (NR concentration 270 nM, RXRa partner concentration 90 nM)
Outline: as §1

Sequence | PBM binding z-score [1] | PBM binding z-score [2] | PBM binding z-score [3] | PBM binding z-score [4] | PBM binding z-score [5] | PBM binding z-score [6] | PBM binding z-score [7] | PBM binding z-score [8] | PBM binding z-score [9] | PBM binding z-score [10] | PBM binding z-score [11] | PBM binding z-score [12] | PBM binding z-score [13] | PBM binding z-score [14] | PBM binding z-score [15] | PBM binding z-score [16] | PBM binding z-score [17] | PBM binding z-score [18] | PBM binding z-score [19] | PBM binding z-score [20]
AACGAAAGGTCGACGAGGTGAGTATACACCGTTT | 4.99 | 3.68 | 0.231 | 2.9 | 0.0317 | 4.82 | 3.19 | 3.42 | 1.02 | 2.48 | 0.793 | 1.94 | 0.978 | 0.568 | 1.32 | 2.95 | 0.578 | 3.56 | 0.305 | 3.91
ATCGAAAGGTCGAAGGAGAGTATACCCACCCGAA | 4.01 | 3.28 | 0.14 | 2.48 | 0.895 | 3.8 | 2.15 | 2.57 | 1.14 | 2.01 | -0.0352 | 1.35 | 0.946 | 0.145 | 1.41 | 2.39 | 0.0516 | 3.11 | 0.728 | 3.62
CCTAGTTGGTCAAGCTCACACACGCTATAGGTAC | 0.0686 | 0.299 | 0.418 | 0.309 | 0.719 | 0.0262 | 0.838 | 0.282 | 0.0303 | 0.00108 | 1.68 | 1.17 | 0.0557 | 0.393 | 0.772 | 0.179 | 0.39 | 0.432 | 1.68 | 1.14
GCATATAGGTAATTCAAGGTGAAAGTCCGATTGT | 0.457 | 4.97 | 0.799 | 2.13 | -0.412 | 1.9 | 0.967 | 1.51 | 0.0519 | 0.865 | 3.96 | 3.53 | 0.595 | 0.845 | 0.811 | 0.919 | 0.171 | 2.33 | 0.378 | 0.678
GCTGCTAGGTCAACTGAAGGTCAGCTAAAGCTCG | 5.14 | 4.92 | 4.01 | 3.69 | 0.218 | 4.26 | 3.73 | 4.61 | 1.03 | 3.19 | 5 | 4.47 | -0.0557 | -1.06 | 5.87 | 4.62 | 0.437 | 6.6 | 2.11 | 4.98
CCGACTGGGGCAAAGGTTACCATGCTCAGTACGA | 1.68 | 1.51 | -0.384 | 1.97 | -0.983 | 5.76 | 11 | 9.85 | 11.5 | 11.4 | 4.91 | 6.34 | 0.168 | -0.503 | 1.36 | 2.28 | -0.702 | 4.09 | -0.847 | 2.63
TTACCAAGGTTAAAGGTCGTTGATGCACGCCTTG | 4.98 | 5.1 | 1.51 | 4.06 | 0.439 | 5.64 | 7.98 | 8.34 | 8.79 | 8.95 | 2.09 | 4.53 | 0.805 | 0.292 | 2.41 | 5.16 | 0.943 | 6.63 | 0.588 | 3.68
TCTGCTAGGTCAGGTGGTCAGCTAACGAGCTGCC | 1.39 | 0.774 | -0.474 | 0.66 | 0.161 | 1.89 | 1.01 | 2.36 | 1.38 | 1.98 | 2.43 | 2.96 | -0.185 | -0.486 | -0.444 | 0.451 | -0.687 | 1.18 | -1.1 | 3.38
TGTCAAAGCTCAAAGGTAACGTAAGTATCCACAC | 0.08 | -0.0986 | -0.625 | 0.416 | -0.838 | 1.04 | 1.25 | 1.81 | 0.686 | 1.43 | -0.538 | 0.996 | 0.525 | 0.434 | -0.0175 | 0.078 | -0.43 | 0.683 | -0.12 | 0.692
CGTCAAAGTTCAAGCTAACGTAACAGAAAGCAGC | 7.1 | 6.1 | 3.7 | 3.81 | 1.32 | 4.93 | 4.58 | 5.18 | 2.29 | 4.32 | 0.497 | 1.77 | 1.34 | 1.15 | 3.13 | 4.47 | 2.52 | 3.3 | 2.21 | 5.24
CATACAGGGACAGCTAGGCCAGAGTAGGGACGGC | -0.116 | -0.651 | -0.464 | -0.85 | -0.351 | -0.533 | 0.544 | -0.673 | -0.277 | -0.633 | -0.69 | -0.181 | -1.17 | 0.371 | -0.647 | -0.731 | -0.605 | -0.361 | 0.0521 | 0.723
CCTACTGGGCCAAAAAGGTAATTGATGCCGATAA | -0.234 | -0.225 | -0.561 | -0.28 | -0.84 | 0.543 | 0.593 | 1.19 | -0.018 | 0.799 | 3.15 | 2.69 | 0.336 | -0.668 | -0.39 | -0.331 | -0.647 | 0.114 | 0.142 | 0.108
TTACCAAGGTGACCTGAGGTCGTTGATCCAACTC | 3.01 | 5.21 | 3.22 | 3.72 | -0.159 | 3.47 | 1.7 | 2.13 | 0.705 | 1.34 | 1.69 | 2.92 | 0.109 | -0.145 | 1.47 | 5.57 | 1.38 | 3.89 | -0.101 | 2.5
AGTCAAAATTCACTAGGTAACGTAAGATTCAGCT | 0.492 | 0.568 | 0.177 | 0.0874 | 0.267 | 0.989 | 0.791 | 0.81 | 0.61 | 1.03 | 1.45 | 2.58 | 1.21 | 0.716 | 1.09 | 0.12 | 0.568 | 1.48 | 1.44 | 0.258
